This passage reports binding signal results from article PMC6212790, “How bacterial xenogeneic silencer rok distinguishes foreign from self DNA in its resident genome”.

Whole data set: some 33,000 sequences, median “e-score” near -0.037, cut for the highest 2% near 0.34. The list comes from a sample in which the highest values are over-represented; it also holds similar and randomly drawn sequences.

This assay addresses T1, GST-Rok (full length) (Bacillus subtilis subsp. subtilis str. …, UniProt O34857 1-191).
T1 sequence: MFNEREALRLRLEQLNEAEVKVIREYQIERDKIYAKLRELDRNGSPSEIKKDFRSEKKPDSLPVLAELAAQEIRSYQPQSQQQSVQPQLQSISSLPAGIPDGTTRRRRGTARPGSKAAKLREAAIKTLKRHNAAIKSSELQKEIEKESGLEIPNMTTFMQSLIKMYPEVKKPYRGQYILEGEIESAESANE
Briefly: protein binding microarray; Rok is a gene silencer of Bacillus subtilis; high values mean tight binding. To be noted: protein: recombinant; tags: GST (pTH5325, pDEST15-Magic modified); dsDNA, one strand shown. In short, it runs like this: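 Every oligonucleotide joins a 25-mer constant primer to a 35-mer variable part drawn from a de Bruijn sequence of order 10, so each non-palindromic 8-mer appears at least 32 times and each palindromic 8-mer 16 times. The preference for every 8-mer is reported as a unitless, rank-based enrichment score (E-score). This score spans 0.5 for the most favored 8-mer to −0.5 for the most disfavored.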
Consider AGAATATA, for which the binding signal came out at 0.296 E-score.

In the case of AGATCTAG, the binding signal was determined as 0.167 E-score.

With TATACATA, the binding signal is 0.37 E-score.

On to AAGCCTCT, for which the binding signal was -0.124 E-score.

With AACAGTAA, the binding signal was 0.294 E-score.

In the case of CGCAGACA, the binding signal was found to be -0.162 E-score.

Regarding CGAAAGGC, the binding signal was found to be -0.183 E-score.

As for AATCTAGA, the binding signal came to 0.349 E-score.

AAAGTCGC: the binding signal was 0.0343 E-score.

With CAATAGTA, the binding signal was 0.341 E-score.

Regarding GTTATAGA, the binding signal is 0.11 E-score.

For AAAATTTA, the binding signal was 0.293 E-score.

For CAGTACTA, the binding signal came to 0.279 E-score.

In the case of AGTTAGAT, the binding signal came out at 0.162 E-score.

Take GGGATATA: the binding signal is 0.221 E-score.

For the sequence CAGATTAG, the binding signal was 0.083 E-score.

Take ATTAGCAA: the binding signal was determined as 0.0548 E-score.

As to AAAATACA, the binding signal came to 0.344 E-score.

For the sequence AAGTGACG, the binding signal is 0.0469 E-score.

With CAAGTCAA, the binding signal worked out at 0.171 E-score.

As for GTCTACAC, the binding signal is -0.0482 E-score.

Consider CACTATTA, for which the binding signal came to 0.268 E-score.

For AATTTACC, the binding signal amounted to 0.296 E-score.

As for GTAAATAC, the binding signal came to 0.352 E-score.

As to CTGCTTTA, the binding signal was 0.0813 E-score.

As to ATATACTA, the binding signal turned out to be 0.409 E-score.

As for AACCTATA, the binding signal is 0.239 E-score.

Consider AACCAGAG, for which the binding signal came out at -0.187 E-score.

For CCTATCTA, the binding signal came out at 0.34 E-score.

As to AAGTTCAT, the binding signal is 0.147 E-score.

Consider ATGAATTG, for which the binding signal was determined as 0.0516 E-score.

On to GGATCTTA, for which the binding signal stood at 0.0165 E-score.

With CTTATTGA, the binding signal came out at -0.157 E-score.

In the case of GGTACTAA, the binding signal came out at 0.138 E-score.

Regarding TATATATA, the binding signal was 0.477 E-score.

ACTTGCCG: the binding signal was -0.0504 E-score.

On to ACTCTACT, for which the binding signal was 0.27 E-score.

Consider ATAACCAA, for which the binding signal turned out to be 0.276 E-score.

On to GATGTAGA, for which the binding signal came to 0.209 E-score.

For ACTAAATG, the binding signal turned out to be 0.277 E-score.

ACGCGGCA: the binding signal was found to be -0.129 E-score.

CTGTAGTA: the binding signal is 0.243 E-score.

Regarding ACTTATAA, the binding signal is 0.28 E-score.

In the case of ACAGTGTA, the binding signal is 0.268 E-score.

For GCGCTTCA, the binding signal is -0.0884 E-score.

Take GACCATAA: the binding signal stood at -0.0227 E-score.

As for ATGCCGCA, the binding signal was -0.0383 E-score.

As for CCGGCAGC, the binding signal was -0.14 E-score.

Take GATTTACA: the binding signal came to 0.345 E-score.

As to AGGAGTCC, the binding signal is -0.0508 E-score.

Take GTCATATA: the binding signal is 0.291 E-score.

For AGTATCTC, the binding signal turned out to be 0.238 E-score.

As to TAGTAGGA, the binding signal turned out to be 0.209 E-score.

Regarding GCACTACC, the binding signal came to -0.000872 E-score.

GGTAGATA: the binding signal was determined as 0.451 E-score.

As for ATATCGAT, the binding signal was 0.316 E-score.

On to GCATGTAC, for which the binding signal is 0.0911 E-score.

As for ACCTACTG, the binding signal came out at 0.295 E-score.

On to AGACTGGA, for which the binding signal was -0.123 E-score.

ATCTAATC: the binding signal came out at 0.351 E-score.

Regarding AAACAGGA, the binding signal was 0.00183 E-score.

For the sequence ATTACCTG, the binding signal was 0.126 E-score.

Consider ACTACTGA, for which the binding signal worked out at 0.323 E-score.

On to AACATAAG, for which the binding signal was 0.23 E-score.

For ATCTACTA, the binding signal turned out to be 0.446 E-score.

As to ATTTTGTA, the binding signal was 0.232 E-score.

CATTTTAC: the binding signal came out at 0.349 E-score.

With AGAGCACA, the binding signal turned out to be -0.114 E-score.

As to ATATTATC, the binding signal was 0.319 E-score.

Regarding TATGGTCA, the binding signal is -0.0127 E-score.

Take AGCTAGAA: the binding signal was determined as 0.329 E-score.

For CCTATTAC, the binding signal was determined as 0.285 E-score.

Regarding ACCGGCCG, the binding signal is -0.0951 E-score.

On to CAACGAGC, for which the binding signal amounted to -0.148 E-score.

Regarding CCTACTTC, the binding signal came to 0.211 E-score.

As for GTACTTTA, the binding signal stood at 0.377 E-score.

For CGGTAGGA, the binding signal was 0.281 E-score.

On to AAATACTG, for which the binding signal was 0.327 E-score.

For CCCATTGA, the binding signal was -0.11 E-score.

Take AAGTATAA: the binding signal is 0.142 E-score.

Consider GATACAGA, for which the binding signal is -0.0115 E-score.

In the case of ACTAAAAT, the binding signal was determined as 0.406 E-score.

In the case of TTAGAAAA, the binding signal is 0.185 E-score.

As to AAACTATG, the binding signal was determined as 0.195 E-score.

AACTTTCG: the binding signal is -0.0406 E-score.

As to AATATACC, the binding signal came to 0.394 E-score.

Turning to GATAGAAC, the binding signal was found to be 0.278 E-score.

On to GAGCTAAC, for which the binding signal was 0.0297 E-score.

As for ACGTATAT, the binding signal was determined as 0.365 E-score.

Take AGTTATAC: the binding signal was 0.329 E-score.

In the case of AAATACTA, the binding signal amounted to 0.454 E-score.

As for ACAAACTA, the binding signal is 0.383 E-score.

Turning to CGTAGCTA, the binding signal was 0.365 E-score.

Turning to ATAGATTG, the binding signal was 0.316 E-score.

With CAATATAA, the binding signal is 0.213 E-score.

Turning to ATATACAT, the binding signal was 0.302 E-score.

Turning to ACATATAG, the binding signal turned out to be 0.193 E-score.

As to ATTTTGAA, the binding signal is 0.162 E-score.

On to AGTTAAAA, for which the binding signal turned out to be 0.197 E-score.

For the sequence AGTATATG, the binding signal was 0.264 E-score.

Consider CCTATAAA, for which the binding signal was 0.298 E-score.

Consider CAAAACTC, for which the binding signal was 0.0709 E-score.

In the case of CTACAATA, the binding signal came to 0.291 E-score.

AACCTTAC: the binding signal was 0.0321 E-score.

Turning to ATTAACTG, the binding signal is 0.14 E-score.

On to CTTTCTAA, for which the binding signal was 0.162 E-score.

Consider CGAACGTA, for which the binding signal is 0.0863 E-score.

On to AATTTGTA, for which the binding signal was 0.352 E-score.

Take AATTATAA: the binding signal came to 0.361 E-score.

With CTTCGCCA, the binding signal worked out at -0.129 E-score.

Turning to CACAAATG, the binding signal is -0.0865 E-score.

With ATGTTGGC, the binding signal was determined as 0.0169 E-score.

CAATTGTC: the binding signal is -0.0649 E-score.

Regarding ACACTAGA, the binding signal came out at 0.197 E-score.

In the case of AGCCCAAC, the binding signal is -0.175 E-score.

For ATATAAAC, the binding signal is 0.262 E-score.

On to GCTAGTTA, for which the binding signal worked out at 0.337 E-score.

Turning to AGCGTGGG, the binding signal is -0.179 E-score.

Consider AAGTCCGC, for which the binding signal turned out to be -0.0838 E-score.

With AGTGAAAC, the binding signal is -0.00421 E-score.

With ACCCTGTC, the binding signal came to -0.0851 E-score.

Consider ATGTACCA, for which the binding signal was found to be 0.342 E-score.

On to ATCTACCC, for which the binding signal was 0.25 E-score.

For ACAAAATA, the binding signal amounted to 0.34 E-score.

GGTCTAAA: the binding signal was 0.0268 E-score.

Take GATCTACC: the binding signal turned out to be 0.382 E-score.

For GTATAGAA, the binding signal amounted to 0.329 E-score.

Consider AATACATA, for which the binding signal was 0.373 E-score.

For the sequence ATATTTAC, the binding signal is 0.379 E-score.

As to ACTATTGG, the binding signal is 0.208 E-score.

In the case of ATTCTAGC, the binding signal is 0.257 E-score.

ATGGTAGA: the binding signal stood at 0.444 E-score.

With GCATATGC, the binding signal was determined as 0.129 E-score.

In the case of ACAAATAA, the binding signal came out at 0.333 E-score.

With CCTTTCTA, the binding signal came to 0.158 E-score.

With CTAGTGTC, the binding signal stood at 0.0749 E-score.

In the case of GTTACGTA, the binding signal is 0.169 E-score.

For GTGTATTA, the binding signal is 0.205 E-score.

With ATATAGAT, the binding signal was 0.416 E-score.

On to GGGTAGCA, for which the binding signal came to -0.00107 E-score.

Consider AAGTAGTA, for which the binding signal was 0.332 E-score.

As for CATCGTTC, the binding signal came out at -0.0505 E-score.

Regarding AATGTAGA, the binding signal amounted to 0.389 E-score.

On to GATCATTA, for which the binding signal was 0.355 E-score.

AAATGTAT: the binding signal was 0.281 E-score.

For the sequence CAATCTAA, the binding signal was 0.172 E-score.

As for CCATATAC, the binding signal was found to be 0.251 E-score.

On to CTAGTTGA, for which the binding signal is 0.226 E-score.

For CAAACCTA, the binding signal was found to be 0.145 E-score.

For ACATCGGA, the binding signal stood at 0.06 E-score.

Turning to ATTATTTA, the binding signal stood at 0.406 E-score.

In the case of AGCTTACG, the binding signal was found to be -0.0197 E-score.

With ATAATAAA, the binding signal is 0.297 E-score.

As to ATAAATAT, the binding signal was 0.339 E-score.

Turning to AGTATATA, the binding signal amounted to 0.451 E-score.

With CAATAGTC, the binding signal was found to be 0.101 E-score.

With GACTATTA, the binding signal was 0.157 E-score.

Regarding ACTACCAC, the binding signal was found to be 0.347 E-score.

In the case of ACGGCTTA, the binding signal is -0.0338 E-score.

As to ACGAGTAG, the binding signal is -0.0634 E-score.

Consider GCCGCATA, for which the binding signal is -0.186 E-score.

As to ACCTACAT, the binding signal is 0.271 E-score.

With TAATAACA, the binding signal is 0.238 E-score.

Turning to AACGTAGT, the binding signal came out at 0.0637 E-score.

Regarding AGTATACC, the binding signal stood at 0.164 E-score.

For CGTAGATA, the binding signal was determined as 0.258 E-score.

Regarding GACTAAAA, the binding signal came out at 0.123 E-score.

Regarding ATCAATTG, the binding signal is 0.221 E-score.

As for TAGTACTA, the binding signal was 0.44 E-score.

Regarding ACCGATAT, the binding signal came to 0.338 E-score.

As for AAAATACG, the binding signal stood at 0.303 E-score.

For the sequence CTGGACTA, the binding signal was 0.0592 E-score.
